Screening data: PubChem, National Center for Advancing Translational Sciences (NCATS)
Most compounds without a hit are left out; they make up all but 10% or so of the library.
3T3 cytotox: cytotoxic compounds in NIH 3T3 cells. Potency, µM (titrated, usually from 96.7 µM), inactives show top-dose activity change, negative = cytotoxicity, usual class: inhibitors. NIH 3T3 viability, CellTiter-Glo ATP luminescence, 48-72 h. 4.3% of 94,000 active; further: nearly all actives have a fitted effect of over 55% in size
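ATP-dependent luminescence (CellTiter-Glo) served as the viability signal for NIH 3T3 cells treated with compound for 48 or 72 hr at 37 °C.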
NPR1 antag: human Npr1 receptor antagonism | P16066 | 1.6% of 76,000 active | Potency, µM (doses to about 46.3 µM), without a hit: at the top dose activity change, negative = inhibition, hits mostly inhibitors | AID 1347048 | HEK293 hNpr1 GloSensor cGMP, ANP-stimulated luminescence; calls by dose curve; further: nearly all actives have a fitted effect of over 60% in size
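HEK293 cells stably expressing human Npr1 and cGMP GloSensor pGS-40F, loaded 2 h with 2% GloSensor reagent, given compound 30 min at room temperature. Luminescence read before and 20 min after 0.1 nM hNppA.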
Luciferase inh: inhibitors of firefly (Photinus pyralis) luciferase | Potency, µM (titrated, usually from 115 µM), hits mostly inhibitors | P08659 | 2.5% of 76,000 active | AID 1347043 | purified P. pyralis luciferase, luminescence, biochemical; further: nearly all actives have a fitted effect of over 65% in size
Target sequence (P08659 whole entry, looked up): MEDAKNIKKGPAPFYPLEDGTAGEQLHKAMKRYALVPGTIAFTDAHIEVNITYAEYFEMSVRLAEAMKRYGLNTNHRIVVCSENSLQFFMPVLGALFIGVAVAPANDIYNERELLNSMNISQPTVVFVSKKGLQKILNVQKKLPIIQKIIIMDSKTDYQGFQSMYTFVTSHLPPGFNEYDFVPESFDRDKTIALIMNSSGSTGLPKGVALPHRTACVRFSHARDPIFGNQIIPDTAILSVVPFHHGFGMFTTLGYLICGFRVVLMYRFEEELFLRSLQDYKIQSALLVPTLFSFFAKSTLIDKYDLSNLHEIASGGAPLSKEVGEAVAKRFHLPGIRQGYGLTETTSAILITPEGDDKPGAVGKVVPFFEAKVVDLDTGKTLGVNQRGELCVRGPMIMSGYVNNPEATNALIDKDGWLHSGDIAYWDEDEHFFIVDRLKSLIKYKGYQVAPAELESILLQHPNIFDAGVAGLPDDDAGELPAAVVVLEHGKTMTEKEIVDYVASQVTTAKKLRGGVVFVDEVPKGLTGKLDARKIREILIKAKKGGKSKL
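Cell-free enzyme assay, 10nM P. pyralis luciferase, luciferin and ATP each at 10uM. Inhibition profiled over a 6-point titration, read as luminescence.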
HEK293 tox: HEK 293 cell cytotoxicity | HEK 293 viability, ATP luminescence (CellTiter-Glo), 48-72 h | Potency, µM (top dose mostly 115 µM), without a hit: at the top dose activity change, negative = cytotoxicity, most hits filed as inhibitors | 6.6% of 94,000 active | AID 1345083; further: nearly all actives have a fitted effect of over 60% in size
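qHTS cytotoxicity; HEK 293, 250 cells/well; compound pinned; 48 or 72 hr, 37 degree Celsius, 5% CO2, 95% humidity; CellTiter-Glo, 10 min RT; luminescence (ATP).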
GPT2 inhibitor: blocks human glutamate pyruvate transaminase 2; Q8TD30; Recombinant GPT2, coupled pyruvate oxidase/HRP Amplex Red fluorescence; Potency, µM (doses to about 57.7 µM), without a hit: top-dose activity change, negative = inhibition, most hits filed as inhibitors; 0.25% of 100,000 active; AID 1671188; further: nearly all actives have a fitted effect of over 60% in size
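Fluorescence of coupled pyruvate oxidase/HRP/Amplex Red system (50uM Amplex, 30 min, dark) reports pyruvate formed by GPT2. Enzyme reaction: 10ng/uL GPT2, 2mM L-alanine, 250uM a-KG, 30 min room temperature, pH 7.5; 50uM AOA control.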
Starred values were filed as active, the others as inactive; i = inactive; ? = inconclusive; . = no result given; ! = a repeat was not active; [ ] = another dose, or the depositor's remark. Unless noted, the call rests on the fitted dose curve; in most records, active means well fitted curve in the direction sought with a large enough effect; inconclusive means small, poorly fitted or top-dose-only effect, or another doubt; inactive means no such curve, though single readings can be large; an effect the other way counts as inactive or inconclusive. On the % scale 0 is the no-effect control and ±100 the full control effect; potency means the concentration at half of the fitted maximal effect.

SMILES	3T3 cytotox	NPR1 antag	Luciferase inh	HEK293 tox	GPT2 inhibitor
COc1ccccc1Nc1ccnc(N2CCN(C(=O)Cc3cccc(Cl)c3)CC2)n1	?	.	.	45µM*	3%
Cc1ccccc1N(C)C1CN(C(=O)c2ccc3c(c2)OCO3)C1	?	.	.	?	i
Cc1cc(=O)n(CC(=O)Nc2cc(Cl)ccc2C)c(N2CCC(C)CC2)n1	35µM*	?	i	35µM*	3%
CCCCn1c(=O)c(C(=O)N2CCN(C(=O)c3ccc(Cl)nc3)CC2)nc2cccnc21	-17%	.	.	0%	-7%
COc1cccc(CCC(=O)NCCn2ccn3nc(-c4cccc(OC)c4)cc3c2=O)c1	?	-24%	8.9µM*	?	i
O=C(Nc1ccc2n(c1=O)C[C@H]1C[C@@H]2CN(C(=O)Nc2ccc(F)cc2)C1)c1ccccc1	22µM*	1%	i	-6%	i
CSCC(=O)N1CCCC(CCc2cccc(F)c2)C1 (centres undefined)	?	-19%	?	20µM*	?
O=C(Nc1cccc(C(F)(F)F)c1)c1nnn2c1CN(Cc1ccccc1F)C(=O)CC2	?	-8%	i	?	i
COCc1ccc(CN[C@H]2C[C@@H](Cc3cc(CN4CCCCC4)on3)C2(C)C)o1	?	-19%[70.6 µM]	i	?	4%[88.5 µM]
Cc1noc(C)c1[S+](=O)([O-])NCCNC(=O)c1ccc(-c2cncnc2)cc1	0%	.	.	-1%	.
CN(CCNC(=O)c1c(-c2ccccc2)cc(=O)n2c1CCC2)C1CCCCC1	-25%	.	.	?	4%
O=c1n(-c2ccc(C(F)(F)F)cc2)nc2n1CCN(Cc1cccc3ccccc13)C2	?	-19%	i	28µM*!	-19%
O=c1c2nc(-c3cccc(O)c3)ccc2ncn1Cc1ccccn1	20µM*	-2%[70.6 µM]	i	-19%[172 µM]	-5%[88.5 µM]
Cn1ncc2c(C(=O)N3CCN(Cc4ccccc4)CC3)cc(-c3ccc([S+](C)(=O)[O-])cc3)nc21	?	.	.	-21%	-16%
COc1ccc(Nc2ccnc(N3CCC(N[S+](=O)([O-])c4ccccc4)CC3)n2)cc1	?	.	.	?	i
Cc1ccc(Nc2ccnc(N3CCCN([S+](=O)([O-])c4cccs4)C3)n2)cc1	?	.	.	25µM*	1%
O=C(NCc1ccccc1Cl)c1ccc2oc(-c3ccnc(Cl)c3)nc2c1	-20%[138 µM]	.	.	-6%[172 µM]	-1%[88.5 µM]
O=C1NC(=NC2CCCCC2)C2(CCCN(Cc3ccsc3)C2)N1c1cc(F)cc(F)c1 (centres undefined)	?	.	.	?	3%
OCc1ccc(CN2Cc3[nH]cnc3C[C@H]2c2nc(-c3ccc4ccccc4c3)no2)o1	79µM*	-21%[70.6 µM]	?	79µM*	5%[88.5 µM]
O=C(Cc1ccc(N(Cc2ccccc2)C(=O)c2ccco2)cc1)NCc1ccc(F)cc1	?	-13%	i	40µM*	i
CC(=O)c1cccc(NC(=O)O[C@@H]2CO[C@H]3[C@@H]2OC[C@@H]3NC(=O)Nc2ccccc2)c1	-4%[174 µM]	-15%[70.6 µM]	i	?	-1%[88.5 µM]
COc1ccc(OCC2CN(CCc3ccccc3)S(=O)(=O)c3cccnc3O2)cc1 (centres undefined)	?	.	.	?	-4%[27.3 µM]
Cc1cnc(CC2CCN(C(=O)C(C)c3ccccc3)CC2)n1Cc1ccc(F)cc1 (centres undefined)	?	-3%	i	35µM*	-13%
O=C(c1cc2ccccc2[nH]1)N1CCCC(c2nc(CCOCC3CC3)no2)C1 (centres undefined)	?	?	?	?	0%
C#CCNC(=O)C1CCCN1Cc1ccc(-c2cncnc2)cc1 (centres undefined)	-13%[138 µM]	.	.	-18%[172 µM]	i
SMILES	3T3 cytotox	NPR1 antag	Luciferase inh	HEK293 tox	GPT2 inhibitor
Cc1cc(=O)n(CC(=O)Nc2ccc(Br)cc2)c(N2CCC(C)CC2)n1	?	?	i	40µM*	i
CNC(=O)c1ccc2nnc(-c3cccc([S+](C)(=O)[O-])c3)n2c1	-19%[138 µM]	.	.	-9%[172 µM]	i
Cc1cnc(Nc2ccc(OCCN3CCCC3)cc2)nc1Nc1cccc(S(=O)(=O)NC(C)(C)C)c1	.	.	.	.	i
Cc1cn2nc(C(=O)NCc3ccccc3C)cc2c(N(C)Cc2ccccc2)n1	?	0%	i	?	i
COc1ccc(-c2cccc(C(=O)N3CCN(C(=O)c4ccccn4)CC3)c2)nn1	i	.	.	-6%	.
CN1CCN(c2ccc3ncc(Nc4ccc(Cl)c(C(F)(F)F)c4)n3n2)CC1	?	?	i	79µM*	?
CC1CCC2(CC1)NC(=O)N(CC(=O)Nc1ccc(C(C)C)cc1)C2=O (centres undefined)	?	4%	i	28µM*	-17%
COc1ccccc1Nc1ccnc(N2CCN(C(C)=O)CC2)n1	-25%[138 µM]	.	.	5%[172 µM]	2%[88.5 µM]
COc1ccc(Cl)cc1-c1ccc2c(c1)C(=O)N1C[C@H](O)C[C@H]1C(=O)N2	?	3%[70.6 µM]	i	?	-1%[88.5 µM]
COc1ccccc1-c1ccnc(-c2nnc(C)n2Cc2ccncc2)c1	56µM*	-2%[70.6 µM]	i	-17%[172 µM]	?
O=C(C1CCCN([S+](=O)([O-])c2cccs2)C1)N1CCCC(c2nc3ncccc3[nH]2)C1 (centres undefined)	?	.	.	89µM*	2%
O=C(NCc1ccccc1-c1ccccc1C(=O)NCCc1ccccn1)OCc1ccccc1	.	.	.	.	-1%
COC(=O)c1cccc(NC(=O)C2CCc3sc(C(=O)N(C)C)cc3C2)c1 (centres undefined)	?	-5%	i	45µM*	-2%
COc1ccc(-n2nc(C3CCN(Cc4ccc(C(F)(F)F)cc4)CC3)[nH]c2=O)cc1	?	?	i	32µM*!	3%
O=C(C1CCCC1)N1CCCN(c2ccnc3ccnn23)CC1	?	.	.	?	i
CCOc1ccc2c(n1)CCN(C(=O)c1cccc(OC)c1OC)C2	-30%	-4%	i	?	i
CN(C(=O)c1ccc2nc(-c3ccc(F)cc3)cn2c1)C1CCOCC1	-9%	6%	32µM*	?	i[11.5 µM]
Cn1ncc2c(C(=O)NCC(F)F)cc(-c3ccc(Cl)cc3Cl)nc21	?	.	.	3%	-8%
COc1ccc(-c2ccc(C(=O)NCc3cccnc3)cc2)nn1	8.9µM*	.	.	-18%[172 µM]	.
Cn1ncc2c(C(=O)NCc3cccc(F)c3)cc(-c3ccc(Cl)cc3)nc21	?	.	.	45µM*	i
